Screening results: PubChem BioAssay, Milwaukee Institute for Drug Discovery
This is a sample that favours compounds with a hit; in the whole collection about 6.9% have one here.
HCV NS3h FP – HCV NS3 helicase inhibitors, primary screen, biochemical, fluorescence polarization, ChemBridge library | Hepatitis C virus NS3 helicase | NS3h Cy5-dT15 DNA binding | inhibition, % at 100 µM | actives 1.6% (n = 16,000);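 active = inhibition above the average over every tested compound plus 3 SD, cut at about 40% in these data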
Cy5 interf NS3h – Cy5 fluorescence quenchers or enhancers, artefact control for HCV NS3 helicase inhibitor project, biochemical, ChemBridge library, Cy5 readout. Cy5-dT15 DNA with NS3h, fluorescence interference; actives lie on both sides; signal over control mean, under 1 quenches. fluorescence interference ratio at 100 µM. actives 6% (n = 16,000);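 active = compound fluorescence over control fluorescence at most 0.8, a quencher, or at least a set upper limit, an enhancer; inactive = ratio between 0.8 and the set upper limit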
Of the large screens only hits and unclear results are named; the others gave an inactive call.

CCOC(=O)c1c(NC(=O)CCC(=O)OC)sc(C)c1C	none
COc1cccc(NC(=O)c2cc(-c3ccccc3)nc3ccccc23)c1	none
CCC(=O)Nc1sc2c(c1C(=O)Nc1ccc(OC)cc1)CCC2	none
COc1ccc(C(=O)/C=C/Nc2ccc(Cl)cc2[N+](=O)[O-])cc1OC	Cy5 interf NS3h 0.22
O=C(NCCOc1ccc(F)cc1)c1ccccc1-c1ccccc1	Cy5 interf NS3h 0.69
CCc1ccccc1NC(=O)CN(c1ccc(C)c(Cl)c1)S(C)(=O)=O	none
CCc1c(C)c(C#N)c2nc3ccccc3n2c1NCCO	none
Cc1cc(C)c(N2C(=O)NC(=O)C(=Cc3ccoc3)C2=O)c(C)c1	HCV NS3h FP 41.8
CC1=C(C#N)c2nc(N)c(C#N)c(C)c2/C1=C\c1ccc(I)o1	none
Cc1ccc(C2CC(C(F)(F)F)n3nc(C(=O)Nc4ccc(C(C)O)cc4)cc3N2)cc1 (stereo not given)	Cy5 interf NS3h 0.64
O=C(/C=C/c1ccccc1)C1=C(O)C(=O)N(c2ccccn2)C1c1ccccc1F (stereo not given)	none
Cc1ccc(OCC(=O)NC23CC4CC(CC(C4)C2)C3)cc1	none
O=C1C(c2ccccc2)C(c2cccs2)NC(c2cccs2)C1c1ccccc1 (stereo not given)	none
O=C(/C=C/c1ccc(Br)cc1)NC(=S)NCCCN1CCOCC1	none
COC(=O)c1ccccc1NC(=O)COc1ccc(C)c(C)c1	Cy5 interf NS3h 0.63
CCOc1cc(OCC)cc(C(=O)Nc2ccc(Br)cc2)c1	none
C=CCN1C(=O)/C(=C\c2ccc(OC)cc2)SC1=Nc1ccccc1	Cy5 interf NS3h 0.79
CCOc1ccc(C(=O)COC(=O)c2ccc(C)cc2)cc1	none
CC(Cc1ccccc1)NC(=O)CCC(=O)NC(C)Cc1ccccc1 (stereo not given)	none
CC(C)(C)NC(=O)c1nn2c(c1Br)NC(c1cccs1)CC2C(F)(F)F (stereo not given)	none
COc1ccc(C(=O)Nc2ccc(Cl)cc2C)cc1OC	Cy5 interf NS3h 0.78
CCN(CC)c1ccc(C=Nc2ccc(S(N)(=O)=O)cc2)c(O)c1	none
C=CCc1ccccc1OCCOc1ccc(Cl)cc1/C=C1/SC(=S)N(C)C1=O	none
CCOC(=O)C1=C(c2ccccc2)N=c2s/c(=C\c3ccc(N(C)C)o3)c(=O)n2C1c1ccc(OC)c(OC)c1 (stereo not given)	none
COc1ccc(C/C(N)=N\OC(=O)Cc2ccc(OC)c(OC)c2)cc1	none
O=C(CSc1ncc(-c2ccccc2)[nH]1)Nc1ccc(F)cc1	Cy5 interf NS3h 0.78
O=C1NC(=S)N(c2ccccc2)C(=O)/C1=C/c1ccc(-c2cccc(Cl)c2Cl)o1	none
O=C(CCC(=O)OCC(F)(F)C(F)F)Nc1nc2ccccc2s1	Cy5 interf NS3h 0.71
O=C1NC(=O)C(=Cc2ccc(OCc3ccc(F)cc3)cc2)C(=O)N1	Cy5 interf NS3h 0.704
CCCCOC(=O)c1ccc(NC(=O)c2cccc(Cl)c2Cl)cc1	Cy5 interf NS3h 0.69
O=C(NCCc1ccccc1)c1nn2c(c1Br)NC(c1cccs1)CC2C(F)(F)F (stereo not given)	Cy5 interf NS3h 0.54
O=C(/C=C\c1ccccc1)NC(=S)Nc1ccc([N+](=O)[O-])cc1O	none
O=C(/C=C/c1ccccc1)NC(=S)Nc1cccc2ccccc12	none
Clc1ccccc1-c1nc(-c2cccnc2)no1	Cy5 interf NS3h 1.21
Cc1ccc(OCCOCCOc2ccc(Cl)cc2/C=C2/SC(=S)NC2=O)cc1	none
CN1C(=O)C(=O)c2cc(Br)ccc21	Cy5 interf NS3h 0.74
Cc1ccc(NC(=O)N(Cc2ccccc2)C(C)C2CC2)cc1 (stereo not given)	Cy5 interf NS3h 0.595
Cc1ccc(C(=O)N/C(=C\c2ccco2)C(=O)Nc2ccccc2C)cc1	none
CCC(C(=O)Nc1ccc(Br)cc1)c1ccccc1 (stereo not given)	none
COC(=O)C1=C(C)NC(C)=C(C(=O)OC)C1c1ccc(-c2cccc(Br)c2)o1	none
CCOC(=O)c1c(NC(=O)Cn2nc(C(F)(F)F)cc2C)sc2c1CCC(C)C2 (stereo not given)	none
Cc1ccc2cccc(SCC(=O)c3ccc(Br)cc3)c2n1	none
Cc1ccccc1N1C(=O)/C(=C\c2ccc(F)cc2)SC1=S	none
Cc1ccc(C2CC(C(F)(F)F)n3ncc(C(=O)N(Cc4ccccc4)Cc4ccccc4)c3N2)cc1 (stereo not given)	none
O=C(COc1ccccc1)Nc1ccc(Cc2ccncc2)cc1	Cy5 interf NS3h 0.71
CCOc1cc(OCC)cc(C(=O)Nc2ccc(Cl)c(Cl)c2)c1	none
Cc1nc(C=C2C(=O)C=Cc3ccccc32)c(O)o1	none
